# SMN2 splice enh = SMN2 splice variant enhancement. HEK293 SMN2-luciferase splicing reporter, luminescence, 30-36 h. actives 2.8% (n = 210,000). Potency, µM (titrated, usually from 46.1 µM), without a hit: at the highest dose activity change, positive = activation, most hits filed as activators; also: % of control where 0% means no effect; nearly all actives have a fitted effect of over 55% in size
#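 HEK293 cells carry an SMN2 […]–luciferase reporter in which exon 7 inclusion puts luciferase in frame. Cells were plated 10-12 h before compound addition, then incubated 30-36 h at 37C. ONE-Glo luminescence was read; sodium butyrate at 4.5 mM final served as control.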
# ELG1 genotoxic = genotoxicity induction in ELG1-luciferase HEK293T cells; HEK293T ELG1-luciferase reporter, luminescence, 16 h; Potency, µM (doses to about 46 µM), for inactives: at the top dose activity change, positive = activation, actives largely listed as activators; actives 1.3% (n = 330,000); AID 504466; also: % of control where 0% means no effect; nearly all actives have a fitted effect of over 60% in size
#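 HEK293T cells expressing luciferase-tagged ELG1 were exposed to compound or DMSO vehicle for 16 hr at 37 °C and 5% CO2. Luciferase activity was then measured with ONE-Glo after 30 min at room temperature.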
# Rab9 prom act = activates the Rab9 promoter; actives 2.8% (n = 320,000); AID 485297; Huh7 Rab9 promoter-luciferase reporter, luminescence, 24 h; Potency, µM (top dose mostly 9.22 µM), for the others: at the top dose activation, negative = inhibition, usual class: activators; also: % of control where 0% means no effect; nearly all actives have a fitted effect of over 60% in size
#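 Huh7 cells stably carrying Rab9 promoter–luciferase reporter, plated 1500 cells/well, compound added after 2 h and incubated 24 h at 37 °C; luciferase luminescence then read after 10 min with detection reagent.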
# FLuc counter = firefly luciferase modulation, counter-screen for miR-21 project; actives 6.9% (n = 360,000); Potency, µM (top dose mostly 57.5 µM), without a hit: at the highest dose activity change, negative = inhibition, actives largely listed as inhibitors; purified FLuc, Km substrates, luminescence inhibition; P08659;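 also: plate controls were vehicle for no effect and reference inhibitor for full effect; nearly all actives have a fitted effect of over 55% in size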
# Target sequence (P08659 whole entry, looked up): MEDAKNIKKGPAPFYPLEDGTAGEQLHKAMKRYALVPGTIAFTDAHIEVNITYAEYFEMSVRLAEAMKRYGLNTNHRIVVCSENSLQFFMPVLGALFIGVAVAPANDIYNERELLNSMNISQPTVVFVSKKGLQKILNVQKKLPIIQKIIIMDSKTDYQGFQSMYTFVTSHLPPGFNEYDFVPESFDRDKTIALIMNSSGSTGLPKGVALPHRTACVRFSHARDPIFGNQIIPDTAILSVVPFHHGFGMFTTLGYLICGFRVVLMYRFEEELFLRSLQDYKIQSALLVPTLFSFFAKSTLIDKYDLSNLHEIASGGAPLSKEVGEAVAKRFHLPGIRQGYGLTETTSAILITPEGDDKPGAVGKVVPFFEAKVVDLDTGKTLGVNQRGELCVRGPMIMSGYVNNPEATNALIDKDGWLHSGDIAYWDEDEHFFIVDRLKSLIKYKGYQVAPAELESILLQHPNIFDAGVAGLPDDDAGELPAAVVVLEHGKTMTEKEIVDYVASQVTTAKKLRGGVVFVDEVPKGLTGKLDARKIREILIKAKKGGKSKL
#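 Purified P. pyralis luciferase, 10 nM final, with Km-level 10 uM D-luciferin and 10 uM ATP in 50 mM Tris acetate pH 7.5, 10 mM Mg acetate, 0.01% Tween-20, 0.05% BSA; 6-point qHTS titration about 60 µM downward; luminescence read.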
# NPC1 prom act = activates the NPC1 promoter; Huh7 NPC1 promoter luciferase reporter, 24 h; Potency, µM (doses to about 9.22 µM), for inactives: at the top dose activation, actives largely listed as activators; actives 2.4% (n = 320,000); AID 485313; also: % of control where 0% means no effect; nearly all actives have a fitted effect of over 60% in size
#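 Huh7 reporter cells (NPC1 promoter driving luciferase) are dosed with compound for 24 h at 37 °C, 5% CO2; luciferase detection reagent is then added and luminescence measured after 10 min at ambient temperature.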
# Luc counter = Kinase-Glo luciferase inhibition (counter-screen); Q27757; Kinase-Glo luciferase, ATP luminescence, 8 min; Potency, µM (series often up to 38.3 µM), without a hit: at the highest dose activity change, negative = inhibition, hits mostly inhibitors; actives 0.28% (n = 200,000); also: % is scaled to controls: 0 for no effect and ±100 for the full control effect; nearly all actives have a fitted effect of over 60% in size
#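 Compounds were added to a substrate mix at pH 7.2 (50 mM imidazole, 10 uM ATP, within the enzyme's linear range), followed by Kinase-Glo detection reagent; luminescence was measured after 8 minutes at ambient temperature.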
# * marks the source's active call; other numbers are inactive results; ? = inconclusive; / = not tested or not shown; [ ] = another dose, or the depositor's remark. Only some compounds are listed: those with a hit (about 7.3% of all), similar ones and a draw of the others. Calls follow the shape of the dose curve; as a rule, active = well fitted curve in the direction sought with a large enough effect; inconclusive = small, poorly fitted or top-dose-only effect, or another doubt; inactive = no such curve, though single readings can be large; an effect the other way counts as inactive or inconclusive. Potency is read from the fitted curve at half-maximal effect.
SMILES,SMN2 splice enh,ELG1 genotoxic,Rab9 prom act,FLuc counter,NPC1 prom act,Luc counter
O=C(Nc1cccc(Cl)c1)C1=Cc2cc(Cl)ccc2OC1,-4%,-6%,-9%,-20%,-5%,-3%
O=C(c1cc(-c2ccc(Br)cc2)on1)N1CCCCCC1,/,16µM*,0.63µM*,1.3µM*,0.71µM*,/
COc1ccc(N2CCN(C(=O)CNC(=O)c3nn(-c4ccc(OC)cc4)c(=O)c4ccccc34)CC2)cc1,/,-19%,8%,?,-1%,/
CC1CCN(CCCn2c(=S)[nH]c3c(sc4ccc([N+](=O)[O-])cc43)c2=O)CC1,15%,4%,0%,-5%,7%,-4%
COC(=O)c1ccc(OCC2c3cc(OC)c(OC)cc3CCN2C(=O)c2ccc(F)cc2)cc1 (stereo not given),/,/,/,4%,/,/
Cc1ccc(CNC(=O)C2CCN(C(=O)c3cnn(-c4ccccc4)c3-n3cccc3)CC2)cc1,-38%,/,/,-15%,/,/
CCCCNC(=O)c1ccc2c(c1)S(=O)(=O)c1ccccc1C2=O,/,11%,-5%,15µM*,-4%,/
NS(=O)(=O)c1ccc(-c2ccc(/C=C3\C(=O)Nc4ccccc43)o2)cc1,/,-2%,-2%,1%,2%,/
CC(=O)Nc1cccc(C(=O)/C=C/c2ccc[nH]2)c1,/,16%,?,?,?,/
c1ccc(Oc2ccc(-c3ccnc4ncnn34)cc2)cc1,1%,10%,-12%,-11%,-1%,2%
Cc1ccc(/C=N/c2sc3c(c2C(N)=O)CCCC3)o1,?,12%,4µM*,11µM*,?,-4%
O=C(COC(=O)COc1ccccc1[N+](=O)[O-])Nc1ccc2c(c1)OCO2,/,4%,/,/,/,/
CC(=O)c1cnc2nc(SCc3ccccc3)nn2c1C,/,?,3.5µM*,/,4.5µM*,/
COc1cccc2[nH]c(-c3ccccn3)nc12,4µM*,/,/,/,/,?
COc1ccc(/C=N/N=C(\N)c2nonc2N)cc1,4.5µM*,0.73µM*,0.4µM*,2.1µM*,0.63µM*,10µM*
O=C1CCC=C1C(O)c1ccccc1 (stereo not given),-6%,/,/,/,/,0%
O=C(O)c1cc(NC(=O)c2ccc(Cl)c([N+](=O)[O-])c2)cc(C(=O)O)c1,-17%,?,-11%,-5%,-4%,12%
CN1CCc2c(sc3c2C(=O)NC(c2ccc(OC(=O)c4ccccc4)cc2)N3)C1 (stereo not given),16µM*,/,/,?,/,/
COc1ccc2oc(-c3ccc(C)c(NC(=O)Cc4ccc(Cl)cc4)c3)nc2c1,4%,/,/,-15%,/,/
O=C(/C=C\Nc1ccc(Cl)cn1)c1ccc(Br)cc1,11µM*,?,2.5µM*,?,2µM*,4%
CC(=O)N1N=C(c2ccc(C)cc2)OC1c1ccc(C(C)C)cc1 (stereo not given),?,?,2.5µM*,3µM*,2.5µM*,-7%
Cc1cccc(-n2ncc3c(N4CCC5(CC4)OCCO5)ncnc32)c1,/,?,2.5µM*,6.7µM*,2.8µM*,/
Cc1nc(-c2nc(-c3c(C(=O)NNC(=O)c4ccc(Cl)cc4)noc3C)cs2)cs1,/,-2%,-3%,-19%,-3%,/
O=C(O)c1cc(-c2ccc(/C=C3\NC(=O)N(c4ccc(Cl)cc4)C3=O)o2)ccc1Cl,-3%,0%,-1%,19µM*,-3%,-1%
CCOC(=O)c1c(C)oc2nc(C)nc(N3CCN(c4cccc(C)c4C)CC3)c12,/,/,/,-2%,/,/
SMILES,SMN2 splice enh,ELG1 genotoxic,Rab9 prom act,FLuc counter,NPC1 prom act,Luc counter
O=C(O)/C=C/C(=O)NNC(=O)c1cc(-c2ccccc2)n[nH]1,-11%,0%,-2%,11µM*,1%,-3%
CCN(CC)c1ccc(NC(=O)c2ccccc2F)cc1,11µM*,?,0.56µM*,6µM*,?,0%
O=C1CCCC/C1=N\Nc1ccc(C2CCCCC2)cc1,/,4.6µM*,?,1.7µM*,25%,/
Cc1cc(C)c2c(N=NN3CCCCC3)[nH]nc2n1,1%,17%,23%,19µM*,20%,1%
CCOC(=O)c1sc(-c2ccccc2)nc1C,9%,?,17%,13µM*,-7%,-6%
CCOc1ncccc1C(=O)OCc1cc(=O)oc2c(C)c(C)ccc12,-5%,0%,-6%,3µM*,-2%,-5%
CC(C)Oc1cccc(C(=O)NC(=S)Nc2ccccc2)c1,11µM*,?,3.2µM*,2.4µM*,?,1%
CCCc1cc(C(=O)NCc2cccnc2)no1,-3%,6%,4%,-2%,-2%,-1%
Cc1ccc(NC(=O)/C=C2\NC(=O)CS2)cc1,/,23µM*,3.2µM*,7.6µM*,3.5µM*,/
Clc1nc2c(-c3ccccc3)nnn2c2ccccc12,/,-10%,-1%,1.5µM*,0%,/
C=C(C)C1CC=C(C)/C(=N/NC(=O)c2ccccc2[N+](=O)[O-])C1 (stereo not given),-33%,-7%,0%,?,-1%,-2%
CCOC(=O)c1sc(NC(=O)Nc2ccccc2)cc1C,3.2µM*,?,0.71µM*,0.48µM*,1.3µM*,-6%
O=[N+]([O-])c1ccc2nc(-c3ccc(OC(F)F)cc3)cn2c1,/,?,1µM*,?,1µM*,-7%
O=C(COc1ccc(NC(=O)c2ccccc2)cc1)c1ccccc1,/,4%,15%,2.1µM*,?,/
Cc1cc2nn(-c3ccc(F)cc3)nc2cc1N,/,1.6µM*,3.2µM*,0.76µM*,2.5µM*,/
Cc1ccc(-c2csc(Nc3ccccn3)n2)cc1,/,0.82µM*,1µM*,0.6µM*,0.71µM*,/
COc1ccc(-c2cccc(NC(=O)COc3ccc(Cl)cc3)c2)nn1,/,-5%,-3%,21µM*,3%,/
CC1=C(c2ccc(C)c(C)c2)S(=O)(=O)N=C1N1CCC(C(=O)N2CCC(C)CC2)CC1,/,/,/,-2%,/,/
CC(CC(=O)Nc1ccc(F)cc1)S(=O)(=O)c1cc2c3c(c1)CCN3C(=O)CC2 (stereo not given),/,/,/,-2%,/,/
CCOc1ccc(CCNC(=O)CSc2nnnn2-c2ccccc2)cc1OCC,5%,/,/,-7%,/,/
CCOc1ccc(OCc2cccc(C(=O)N3CCCC3)c2)cc1,2.8µM*,0.65µM*,0.45µM*,3µM*,0.35µM*,-4%
COc1ccccc1OCC(=O)Nc1ccc(Cl)cc1,?,14%,20%,?,13%,1%
O=C(NC(=S)Nc1ccc(N2CCCCC2)cc1)c1cccs1,-1%,2.9µM*,2.2µM*,5.4µM*,1.3µM*,7%
CCN(c1cccc(C)c1)S(=O)(=O)c1nnc(NC(=O)c2ccco2)s1,/,-3%,3%,2%,1%,/
CCN(c1ccc(C)cc1)S(=O)(=O)c1nnc(NC(=O)C2CCCCC2)s1,/,/,/,11µM*,/,/

# High-throughput results (PubChem)
